Data published in PubChem BioAssay (NCI).
About 83,000 compounds went through this panel and 20% of them were active in at least one assay; those are over-represented in the sample as a whole.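 Cell lines were cultured in 96-well plates, exposed to a single compound concentration, and assessed for percent growth 48 hours later.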 A number with no mark means an inactive call. Calls of active or inactive are those of the source. The calls were made as follows: active = growth percent below 10; inactive = the rest.

Experiments:
Assay in all cases: NCI-60 one-dose screen, 48 h (100 = growth as untreated, 0 = no growth, -100 = all killed)
Details in all cases: 10 µM
HCT-15 colon = system: HCT-15 colon
HT29 colon = system: HT29 colon
SNB-75 CNS = system: SNB-75 CNS
SNB-19 CNS = system: SNB-19 CNS
U251 CNS = system: U251 CNS
PC-3 prostate = system: PC-3 prostate
SK-MEL-5 melanoma = system: SK-MEL-5 melanoma
UACC-62 melanoma = system: UACC-62 melanoma
LOX IMVI melanoma = system: LOX IMVI melanoma
SK-MEL-28 melanoma = system: SK-MEL-28 melanoma

| SMILES | growth (HCT-15 colon) | growth (HT29 colon) | growth (SNB-75 CNS) | growth (SNB-19 CNS) | growth (U251 CNS) | growth (PC-3 prostate) | growth (SK-MEL-5 melanoma) | growth (UACC-62 melanoma) | growth (LOX IMVI melanoma) | growth (SK-MEL-28 melanoma) |
| --- | --- | --- | --- | --- | --- | --- | --- | --- | --- | --- |
| c1ccc(OCCC[P+](c2ccccc2)(c2ccccc2)c2ccccc2)cc1 | 84.7% | 4.29% (active) | -5.17% (active) | 12.7% | 8.33% (active) | -0.485% (active) | -69.2% (active) | 14.6% | 2.53% (active) | 26% |
| CC(C)c1[nH]nc2c(NCc3ccc(-c4ccccn4)cc3)nc(SCCN(C)C)nc12 | 6.46% (active) | -15.7% (active) | -55.9% (active) | 13.7% | 7.48% (active) | 2.89% (active) | 1.36% (active) | -37.2% (active) | -7.56% (active) | 5.17% (active) |
| COc1cc(CSc2nc3ccc(Cl)cc3c(=O)n2Cc2ccccc2)cc(OC)c1OC | 24.9% | 11.7% | -34.5% (active) | 61.1% | 32.8% | 55.1% | 25.7% | 16.2% | 39.3% | 43.7% |
| COc1ccc(C(=O)n2nc(CC(=O)NCc3ccccc3)nc2N)cc1 | 107% | 108% | 92.9% | 97.3% | 105% | 101% | 111% | 93% | 101% | 108% |
| O=C1/C(=C/c2ccc([N+](=O)[O-])s2)Oc2ccc(Cl)cc21 | -40% (active) | -36.1% (active) | -15% (active) | 7.13% (active) | -65.4% (active) | -48% (active) | -88.7% (active) | -82.4% (active) | -70.1% (active) | -56.8% (active) |
| C#C[C@]1(O)CC[C@H]2[C@@H]3CC[C@H]4CC(F)(F)CC[C@]4(C)[C@H]3CC[C@@]21C | 94.6% | 64.1% | 70.5% | 80.3% | 73.3% | 70.7% | 94.3% | 78.8% | 89.1% | 74.4% |
| COC(=O)CCCCCCCCC(C)c1ccc(C(C)=O)cc1 (stereo not given) | 103% | 101% | 122% | 110% | 107% | 106% | 111% | 116% | 98.2% | 130% |
| Cc1cc(=O)oc2cc(OCc3cn(CC(O)CO)nn3)ccc12 (stereo not given) | 105% | 115% | 132% | 105% | 100% | 110% | 25.5% | 97.4% | 103% | 128% |
| O=NN(CC(=O)N/N=C/C=C\c1ccccc1)CC(=O)N/N=C/C=C/c1ccccc1 | 94% | 110% | 72.9% | 92.5% | 89% | 85.2% | 84.9% | 101% | 87.6% | 99.4% |
